Several values for one entry are separate records, joined by “and”; a condition that tells them apart may be missing. Equal entries are not always repeated. This is part of a sample that, as a whole, favours compounds with a hit. Of some 83,000 tested, about 20% had one in any assay.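 Negative percent growth values reflect cell death: -40 means 40% of the cells present at the start died, and -100 means all died.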 Activity calls are given as the source filed them. How the source made its calls: active means growth percent below 10; inactive means the rest.

Test systems include SR leukemia; RPMI-8226 leukemia; OVCAR-5 ovarian; OVCAR-4 ovarian; SK-OV-3 ovarian; IGROV1 ovarian; OVCAR-3 ovarian; HS 578T breast; NCI/ADR-RES ovarian.
Holding throughout (experiment): NCI-60 one-dose screen, 48 h (100 = growth as untreated, 0 = no growth, -100 = all killed)
Settings in all cases: 10 µM unless noted

With `COc1cc(NC2CCCCC2O)c2nc(-c3ccc(Cl)cc3)ccc2c1` (stereo not given), the growth with SR leukemia was -4.63% (active); in the test on RPMI-8226 leukemia, 58.3% (inactive) and 34.2% (inactive); in the test with OVCAR-5 ovarian, 107% (inactive) and 94.6% (inactive); in the test on OVCAR-4 ovarian, 75.6% (inactive) and 76.7% (inactive); with SK-OV-3 ovarian, 101% (inactive) and 105% (inactive); in the test with IGROV1 ovarian it was 97.2% (inactive) and 96% (inactive). Further, the growth in the test on OVCAR-3 ovarian was 88.1% (inactive) and 112% (inactive); in the test on HS 578T breast, 85.4% (inactive) and 138% (inactive); with NCI/ADR-RES ovarian, 84.5% (inactive).

With `O=C(O)C1C2CCC1C(O)C2` (stereo not given), the growth in the test with SR leukemia was 96.2% (inactive) and 88.2% (inactive); with RPMI-8226 leukemia it was 104% (inactive) and 90.5% (inactive); in the test on OVCAR-5 ovarian, 96.5% (inactive) and 96.2% (inactive); with SK-OV-3 ovarian, 105% (inactive) and 98.8% (inactive); in the test on IGROV1 ovarian it was 124% (inactive) and 112% (inactive); with OVCAR-3 ovarian, 108% (inactive) and 96.9% (inactive). The growth in the test on HS 578T breast is 110% (inactive) and 109% (inactive); with NCI/ADR-RES ovarian, 96.7% (inactive) and 98.2% (inactive).

For `COc1ccc(C(=O)c2ccc(OC)c(OC)c2OC)cc1`, the growth is 43.5% (inactive) and 8.36% (active) with SR leukemia; 35.3% (inactive) and 27.4% (inactive) in the test on RPMI-8226 leukemia; 83.1% (inactive) and 49.9% (inactive) in the test on OVCAR-5 ovarian; 82.8% (inactive) and 42.8% (inactive) with OVCAR-4 ovarian; 18% (inactive) and 3.38% (active) in the test with SK-OV-3 ovarian; 25.7% (inactive) and 11.9% (inactive) in the test with IGROV1 ovarian. The growth in the test with OVCAR-3 ovarian is -22.8% (active) and -39.4% (active); in the test on HS 578T breast, -9.55% (active) and -14.2% (active); with NCI/ADR-RES ovarian, 18.5% (inactive) and -13.9% (active).

`COc1ccc(-c2ccc(-c3ccc(C(=N)N)cn3)s2)cc1Cl`: the growth in the test on SR leukemia is 0.301% (active); in the test with RPMI-8226 leukemia, -41.6% (active); with OVCAR-5 ovarian, -95.5% (active); in the test on SK-OV-3 ovarian it was 100% (inactive); with IGROV1 ovarian, -83% (active); in the test with OVCAR-3 ovarian it was -38.1% (active). Moreover, the results for the growth in the test with HS 578T breast and in the test with NCI/ADR-RES ovarian were -68.5% (active) and 0.998% (active), respectively.

Consider `COc1ccc(/C(C)=C(\c2ccc(OCCN3CCOCC3)cc2)c2ccc(OC(=O)C3CCCCC3)cc2)cc1`, for which the growth was 112% (inactive) in the test on SR leukemia; 97.9% (inactive) in the test with RPMI-8226 leukemia; 98.4% (inactive) in the test on OVCAR-5 ovarian; 111% (inactive) in the test with OVCAR-4 ovarian; 101% (inactive) in the test on SK-OV-3 ovarian; 102% (inactive) in the test with IGROV1 ovarian. Besides, the growth in the test with OVCAR-3 ovarian was 97.5% (inactive); in the test on HS 578T breast, 110% (inactive); with NCI/ADR-RES ovarian, 102% (inactive).

For `COc1cc(F)c(/C=C/c2cc(/C=C/c3cc(OC)c(OC)cc3F)n(-c3cc(F)cc(F)c3)n2)cc1OC`, the growth is 8.98% (active) with SR leukemia; 18% (inactive) in the test on RPMI-8226 leukemia; 51.4% (inactive) with OVCAR-5 ovarian; 49.9% (inactive) in the test with OVCAR-4 ovarian; 108% (inactive) in the test on SK-OV-3 ovarian; 88.6% (inactive) in the test on IGROV1 ovarian. The growth was 24.2% (inactive) in the test on OVCAR-3 ovarian, 38% (inactive) in the test with HS 578T breast and 12% (inactive) with NCI/ADR-RES ovarian.

Take `CCOc1nc(-c2ccccc2)cc2c(O)c(C(=O)N/N=C/c3ccc(N(C)C)cc3)[nH]c(=O)c12`: the growth in the test on SR leukemia was 101% (inactive); with RPMI-8226 leukemia, 102% (inactive); in the test with OVCAR-5 ovarian, 115% (inactive); with OVCAR-4 ovarian, 148% (inactive); in the test on SK-OV-3 ovarian it was 197% (inactive); in the test with IGROV1 ovarian it was 15.7% (inactive). Further, the growth in the test on OVCAR-3 ovarian is 111% (inactive); with HS 578T breast it was 94.1% (inactive); in the test on NCI/ADR-RES ovarian it was 105% (inactive).

For the compound `COc1ccc2c(c1)CCNC21C(=O)Nc2c(Br)cc(Br)cc21` (stereo not given), the growth with SR leukemia was 96.4% (inactive); in the test on RPMI-8226 leukemia, 106% (inactive); with OVCAR-4 ovarian it was 95.2% (inactive); in the test with IGROV1 ovarian, 82.4% (inactive); with OVCAR-3 ovarian, 101% (inactive); in the test on HS 578T breast, 94.8% (inactive). Also, the growth with NCI/ADR-RES ovarian is 104% (inactive).

Regarding `N=C(N)c1ccc(-c2ccc(-c3ccc(Cl)c(Cl)c3)s2)cc1`, the growth with SR leukemia is 5.08% (active); in the test with RPMI-8226 leukemia, -15.6% (active); in the test with OVCAR-5 ovarian, 15.2% (inactive); in the test with OVCAR-4 ovarian it was -16.2% (active); in the test on IGROV1 ovarian, -49.5% (active); in the test on OVCAR-3 ovarian, -87.9% (active). Also, the growth was 94% (inactive) in the test with HS 578T breast and 83.5% (inactive) with NCI/ADR-RES ovarian.

On to `O=C(c1ccc(Nc2nccc(NCCCNc3ccnc4cc(Cl)ccc34)n2)cc1)N1CCCCC1`, for which the growth in the test on SR leukemia is -2.26% (active); with RPMI-8226 leukemia it was 81% (inactive); in the test on OVCAR-5 ovarian, 71.2% (inactive); with OVCAR-4 ovarian, 48.4% (inactive); with SK-OV-3 ovarian it was 66.7% (inactive); with IGROV1 ovarian, 39.7% (inactive). For the same compound, the growth with OVCAR-3 ovarian was 37.7% (inactive); in the test on HS 578T breast, 84.8% (inactive); with NCI/ADR-RES ovarian it was 92.6% (inactive).

Turning to `COc1ccc(Cn2cc(C(=O)Nc3cccnc3Nc3ccccc3)nn2)cc1`, the growth is 94.9% (inactive) in the test with SR leukemia; 96.3% (inactive) in the test with RPMI-8226 leukemia; 107% (inactive) in the test on OVCAR-5 ovarian; 95% (inactive) with OVCAR-4 ovarian; 112% (inactive) in the test with SK-OV-3 ovarian; 102% (inactive) in the test with IGROV1 ovarian. Besides, the growth in the test on HS 578T breast was 94.1% (inactive); in the test with NCI/ADR-RES ovarian, 89.8% (inactive).

Consider `CCCCn1c(C(=O)c2c[nH]c3ccccc23)n[nH]c1=S`, for which the growth is 91.7% (inactive) in the test with SR leukemia; 78.7% (inactive) with RPMI-8226 leukemia; 133% (inactive) in the test with OVCAR-5 ovarian; 88.4% (inactive) in the test on SK-OV-3 ovarian; 87.7% (inactive) in the test on IGROV1 ovarian; 106% (inactive) with OVCAR-3 ovarian. The growth was 91% (inactive) in the test with HS 578T breast and 107% (inactive) in the test on NCI/ADR-RES ovarian.

With `C=C1CC[C@@H]2[C@](C)(COC(C)=O)[C@H](OC(C)=O)CC[C@@]2(C)[C@@H]1CC(Nc1ccc(S(=O)(=O)Nc2nccs2)cc1)C1=CCOC1=O` (stereo not given in full), the growth in the test with SR leukemia is -5.84% (active); in the test on RPMI-8226 leukemia, -13.3% (active); in the test with OVCAR-5 ovarian, 7.82% (active); with OVCAR-4 ovarian, 38% (inactive); in the test on SK-OV-3 ovarian, 79.9% (inactive); with IGROV1 ovarian, 12.6% (inactive). Also, the growth in the test with OVCAR-3 ovarian was -70.2% (active); with HS 578T breast, 51.9% (inactive); in the test on NCI/ADR-RES ovarian, 9.2% (active).

Values taken from PubChem BioAssay (NCI).
